Screening data (PubChem BioAssay)
ADAM17 inh = ADAM17 inhibition, QFRET primary screen. hit rate 0.83% among 370,000. P78536. AID 720648. recombinant ADAM17, EDANS/DABCYL FRET peptide cleavage. inhibition, % at 6.95 µM;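 active = inhibition above the mean of compounds lying between control limits plus 3 SD, set per campaign, cut at about 8.5% in these data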
Target sequence (P78536 215-824 limits assumed): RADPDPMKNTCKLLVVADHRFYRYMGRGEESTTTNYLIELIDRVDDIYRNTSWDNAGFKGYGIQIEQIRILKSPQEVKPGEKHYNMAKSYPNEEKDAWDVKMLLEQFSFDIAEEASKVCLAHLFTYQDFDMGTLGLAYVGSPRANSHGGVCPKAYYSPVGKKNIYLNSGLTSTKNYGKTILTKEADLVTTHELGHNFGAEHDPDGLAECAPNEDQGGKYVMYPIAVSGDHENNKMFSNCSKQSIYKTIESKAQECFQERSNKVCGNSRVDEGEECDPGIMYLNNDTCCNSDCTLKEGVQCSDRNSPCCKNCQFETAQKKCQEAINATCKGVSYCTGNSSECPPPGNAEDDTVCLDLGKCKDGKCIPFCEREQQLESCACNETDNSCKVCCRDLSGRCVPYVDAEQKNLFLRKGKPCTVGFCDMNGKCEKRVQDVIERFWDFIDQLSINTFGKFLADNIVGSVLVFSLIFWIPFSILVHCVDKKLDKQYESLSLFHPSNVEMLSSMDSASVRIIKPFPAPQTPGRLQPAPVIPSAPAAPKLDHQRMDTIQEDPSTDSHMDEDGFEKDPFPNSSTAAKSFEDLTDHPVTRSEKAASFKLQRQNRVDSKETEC
ADAM10 inh = ADAM10 inhibition, QFRET primary screen | inhibition, % at 7 µM | hit rate 0.62% among 370,000 | O14672 | recombinant ADAM10, EDANS/DABCYL FRET peptide cleavage, 3 h;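 active = inhibition above a per-campaign cutoff equal to the mean of compounds falling between control-based bounds plus 3 SD, cut at about 20% in these data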
A3G deaminase = blocks human APOBEC3G single-stranded DNA deamination; inhibition, % at 20 µM; recombinant A3G, ssDNA deamination FAM/TAMRA fluorescence; hit rate 0.28% among 330,000;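 active = inhibition of at least 40% at 20 µM, with no more than 30% in the related APOBEC3A deaminase screen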
A3A deaminase = inhibitors of human APOBEC3A DNA deaminase | P31941 | recombinant A3A, FAM/TAMRA ssDNA deamination fluorescence | inhibition, % at 20 µM | hit rate 0.41% among 330,000;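 active = at least 40% inhibition at 20 µM here, with at most 30% in a related deaminase screen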
CendR NRP1 mod = modulators of CendR peptide binding to human neuropilin-1 | O14786 | FAM-RPARPAR peptide binding to NRP-1, fluorescence polarization | inhibition, % at 25 µM | hit rate 0.85% among 360,000;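 active = inhibition or corrected inhibition above about 18%, plus a signal ratio from 0.5 to 1.5, limit read from the data, passing the limit was not always enough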
ADAM10 ctr = counter-screen for ADAM17 exosite inhibitors: inhibitors of human ADAM10 | shares compounds with ADAM17 inh | AID 743256 | hit rate 47% among 2,900 | recombinant ADAM10, EDANS/DABCYL FRET peptide cleavage, 3 h | inhibition, % at 6.95 µM;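 active = mean inhibition over the triplicate runs exceeds the activity threshold set in the earlier primary screen, cut at about 20% in these data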
ADAM17 confirm = human ADAM17 inhibition, confirmation; shares compounds with ADAM17 inh; recombinant ADAM17, EDANS/DABCYL QFRET peptide cleavage; hit rate 65% among 2,900; inhibition, % at 6.95 µM;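 active = mean inhibition across replicates above the hit cutoff set in the primary screen, cut at about 8.5% in these data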
Large screens that a line does not name were inactive (follow-up assays come after a bar, where shown). Shown are actives, neighbours in structure and some others; about 2.4% of the full set was active somewhere.

C[C@@H]1CN([C@H](C)CO)C(=O)c2cc(NS(=O)(=O)c3ccc(F)cc3)ccc2O[C@@H]1CN(C)Cc1ccc(Cl)c(Cl)c1	ADAM17 inh 9.6 | ADAM10 ctr 39 | ADAM17 confirm 19
Cn1c(-c2sc3cc(C(F)(F)F)cnc3c2-c2cccnc2)n[nH]c1=S	none
C[C@@H]1OC(C2CCCCC2)N(C)[C@H]2C[C@H]3c4cc(-c5ccc6c(c5)OCO6)ccc4CCN3C[C@@H]12 (some centres undefined)	none (no result: A3G deaminase, A3A deaminase, CendR NRP1 mod)
COC(=O)[C@]12C[C@H](CC(=O)N3CCN(C(=O)C4CC4)CC3)C(=O)N(Cc3cccc4ccccc34)C1=C[C@H](COCc1ccccc1)O[C@@H]2C	ADAM17 inh 10.0 (no result: A3G deaminase, A3A deaminase, CendR NRP1 mod) | ADAM10 ctr 23.6 | ADAM17 confirm 19.8
Cc1ccc(C)c(NC(=O)c2cccc(Oc3ccc([N+](=O)[O-])cc3Cl)c2)c1	ADAM17 inh 9.0 | ADAM10 ctr 29 | ADAM17 confirm 16
O=C1NC(=O)C2C3C=CC(C12)C1C(=O)NC(=O)C31 (centres undefined)	none (no result: A3G deaminase, A3A deaminase, CendR NRP1 mod)
COc1cc(O)c(C(=O)O)c(CCc2ccccc2)c1	none
CC(=O)C1=C(C)N(Cc2ccc(Br)cc2)C(=S)NC1c1cccc(F)c1 (centres undefined)	none (no result: A3G deaminase, A3A deaminase, CendR NRP1 mod)
COC(=O)[C@]12C[C@H](CC(=O)NCCCCc3ccccc3)C(=O)N(Cc3ccco3)C1=C[C@H](C(C)(C)C)O[C@@H]2C	ADAM17 inh 9.3 (no result: A3G deaminase, A3A deaminase, CendR NRP1 mod) | ADAM10 ctr 27.3 | ADAM17 confirm 14.9
Nc1ccn([C@@H]2O[C@H](C(=O)N[C@H](Cc3ccccc3)C(=O)NCC(F)(F)F)[C@@H](O)[C@H]2O)c(=O)n1	none (no result: A3G deaminase, A3A deaminase, CendR NRP1 mod)
CCCC(=O)OC[C@H]1CN([C@H](C)c2ccccc2)S(=O)(=O)c2c(F)cccc2O1	none (no result: A3G deaminase, A3A deaminase, CendR NRP1 mod)
COc1ccc([N+](=O)[O-])cc1NC(=O)C(C)OC(=O)c1ccccc1C(=O)c1ccc(Cl)cc1 (centres undefined)	ADAM17 inh 8.8 | ADAM10 ctr 46.1 | ADAM17 confirm 18.2
Cc1ccc(C(=O)NC(=S)/C=C2\N(C)c3ccccc3C2(C)C)cc1	ADAM17 inh 17.5 | ADAM10 ctr 26.5 | ADAM17 confirm 13.4
CCCCn1c(N)c(N(CC(C)C)C(=O)c2cc(-c3ccc(OC)c(OC)c3)nc3ccccc23)c(=O)[nH]c1=O	none
COc1cc2c(c(O)c1OC)-c1c(cc(OC)c(OC)c1OC)C[C@@H](C)[C@@H](C)C2	ADAM17 inh 8.8 | ADAM10 ctr inactive | ADAM17 confirm inactive
COc1cc(C(=O)NNC(=O)c2ccc3c(c2)OCCO3)cc(OC)c1OC	none
COC(=O)c1ccc2nc(-c3ccc(C)cc3)c(Cc3ccccc3)n2c1	none (no result: A3G deaminase, A3A deaminase, CendR NRP1 mod)
CCN1C(=O)N[C@@H](CCc2ccccc2)[C@@H](C(=O)OC)[C@H]1C	ADAM17 inh 9.8 | ADAM10 ctr inactive | ADAM17 confirm inactive
COC(=O)[C@@H]1C[C@H]2CC[C@H](O)C[C@H]2N1Cc1ccccc1OC(=O)c1cccs1	ADAM17 inh 10.9 | ADAM10 ctr inactive | ADAM17 confirm inactive
O=C(NCc1ccc(Cl)c(Cl)c1)c1cc(C2CCCCN2C(=O)C2CCCCC2)on1 (centres undefined)	ADAM17 inh 10.2 (no result: A3G deaminase, A3A deaminase) | ADAM10 ctr inactive | ADAM17 confirm inactive
COC(=O)c1cc(C(=O)OC)n(Cc2ccc(C)cc2)c1C	ADAM17 inh 9.2 | ADAM10 ctr inactive | ADAM17 confirm inactive
O=C(N/N=C/c1ccc(N2CCCC2)c([N+](=O)[O-])c1)c1cccnc1	ADAM17 inh 9.0 | ADAM10 ctr 20.6 | ADAM17 confirm 11.9
O=C(NC(=S)NNC(=O)c1cc2ccccc2cc1O)c1ccco1	ADAM17 inh 9.3 | ADAM10 ctr inactive | ADAM17 confirm inactive
Clc1ccc2ncc(-c3nnnn3-c3ccccc3)c(-c3ccccc3)c2c1	none
CCOC(=O)N1CCN(C(=O)C[C@H]2C[C@@]3(C(=O)OC)C(=C[C@H](C(C)C)O[C@@H]3C3CC3)N(Cc3ccc(Cl)cc3Cl)C2=O)CC1	ADAM17 inh 9.2 (no result: A3G deaminase, A3A deaminase, CendR NRP1 mod) | ADAM10 ctr inactive | ADAM17 confirm 12.5
CS(=O)(=O)NCc1nnc(SCC(=O)NC2CCCCC2)n1-c1ccc(F)cc1	ADAM17 inh 9.1 | ADAM10 ctr inactive | ADAM17 confirm inactive
COC/C=C/C1=CC2=CC(=O)C(C)(OC(=O)c3cnc4ccccc4n3)C(=O)C2=CN1c1cccc(C#N)c1 (centres undefined)	none (no result: ADAM17 inh, ADAM10 inh, CendR NRP1 mod)
C/C(=C\c1ccc(C(=O)O)cc1)c1ccc2c(c1)C(C)(C)CCC2(C)C	ADAM17 inh 9.0 | ADAM10 ctr inactive | ADAM17 confirm inactive
CC1(C(=O)NCc2ccc(C(F)(F)F)cc2)CCN1Cc1ccccc1OC(F)F (centres undefined)	none (no result: A3G deaminase, A3A deaminase)
Cc1cccc(N2CCN(C(=O)c3ccc4ncsc4c3)CC2)c1C	ADAM17 inh 8.9 (no result: A3G deaminase, A3A deaminase) | ADAM10 ctr inactive | ADAM17 confirm inactive
COC(=O)c1cc(-c2c(C)noc2C)c(=O)n2c1CCC2	none (no result: A3G deaminase, A3A deaminase, CendR NRP1 mod)
Clc1ccc2[nH]cc(-c3nnnn3-c3ccccc3)c2c1	ADAM17 inh 8.9 | ADAM10 ctr 28.5 | ADAM17 confirm 15.9
CCCC(=O)Nc1ccc2c(c1)c1ccccc1n2CC	none
N=c1c2c(ncn1Cc1ccco1)Oc1c(ccc3ccccc13)C2c1ccccc1 (centres undefined)	ADAM17 inh 9.3 | ADAM10 ctr inactive | ADAM17 confirm inactive
Cc1cccc(OCc2nnc(SCC(=O)Nc3cccc(C(=O)N4CCOCC4)c3)n2C)c1C	ADAM17 inh 10.3 | ADAM10 ctr inactive | ADAM17 confirm inactive
NC(=NCCc1c[nH]c2ccccc12)NS(=O)(=O)c1ccc2ccccc2c1	ADAM17 inh 9.9 | ADAM10 ctr inactive | ADAM17 confirm 9.4
COc1ccc(NC(=O)C2CCN(S(=O)(=O)c3c(C)noc3/C=C/N(C)C)CC2)cc1	ADAM17 inh 10.1 | ADAM10 ctr inactive | ADAM17 confirm 11.4
CCc1ccc(C(=O)/C=C2\Sc3ccccc3NC2=O)cc1	ADAM17 inh 8.8 | ADAM10 ctr inactive | ADAM17 confirm 10.9
CC[C@H](CCC(=O)N(c1ccccc1)c1ccccc1)C1CC1	none (no result: A3G deaminase, A3A deaminase, CendR NRP1 mod)
COc1ccc(-c2csc(NC(=O)CSc3nc(SC)ns3)n2)cc1	ADAM17 inh 14.8, ADAM10 inh 33.0 | ADAM10 ctr 26.5 | ADAM17 confirm 16.8
Cc1noc(C)c1S(=O)(=O)N1CCCc2nc(-c3ccccc3)ccc21	none (no result: A3G deaminase, A3A deaminase, CendR NRP1 mod)
COc1cccc(C2NC(=S)N(Cc3ccc(Br)cc3)C(C)=C2C(C)=O)c1 (centres undefined)	none (no result: A3G deaminase, A3A deaminase, CendR NRP1 mod)
Cc1ccc(N2C(=O)C(Cl)=C(Nc3c(C)n(C)n(-c4ccccc4)c3=O)C2=O)cc1	none
